Results published in the supplement of paper PMC10600219.
Where a name gives a salt, the structure may show the parent alone. Over roughly 2,800 compounds, “cell viability relative to vehicle” has its median near 0.98; the lowest 2% begin near 0.45. For the sample, the lowest values were picked, then their nearest neighbours and some compounds at random.

What follows are compounds tested on NCI-H2228 alectinib-DTP (assay: cell viability relative to vehicle (fraction of vehicle); NCI-H2228 is an ALK-positive lung cancer line and DTP means drug-tolerant persister; higher = less growth inhibition). Conditions: 100 nM; treatment time 6 days.
Outline: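 NCI-H2228 parental cells and drug-tolerant persister cells were plated in 384-well plates; the persisters had been generated with 1000 nM of a targeted drug over 13 days. One day later, the 3114-agent TargetMol anti-cancer compound library was added at 100 nM, with DMSO serving as vehicle. ATP was measured 6 days after that using the CellTiter-Glo 3D Cell Viability Assay. Values are cell viability expressed relative to vehicle-treated cells.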
`Nc1c(S(=O)(=O)c2ccccc2)c2nc3ccccc3nc2n1-c1ccc(F)cc1` was tested, and the cell viability was 1.11. Work on `Cc1cccc(C)c1N(CC(=O)Nc1ccc(-c2ncon2)cc1)C(=O)C1CCS(=O)(=O)CC1` [Amenamevir] yielded a cell viability of 0.926. `CC(C)=CC(=O)CCC(=O)N1CCN(Cc2cc3nc(-c4cccc5[nH]ncc45)nc(N4CCOCC4)c3s2)CC1` gave a cell viability of 0.892. In the case of `O=C1Nc2ccccc2/C1=C/c1ccc(F)cc1`, the cell viability is reported as 1.04. For `N#Cc1c(-c2ccccc2)cc(-c2cc(Br)ccc2O)[nH]c1=O`, the cell viability was 0.907. For `CC/C(=C(/c1ccc(/C=C/C(=O)O)cc1)c1ccc2[nH]ncc2c1)c1ccc(F)cc1Cl`, the cell viability was 1.07. Work on `CCOC(=O)c1c(C)[nH]c(C=C2C(=O)Nc3ccccc32)c1C` [VEGFR2 Kinase Inhibitor I] yielded a cell viability of 1.19. `COc1c(O[C@@H]2O[C@H](CO)[C@@H](O)[C@H](O)[C@H]2O)cc2occ(-c3ccc(O)cc3)c(=O)c2c1O` [Tectoridin] showed a cell viability of 1.03. For `Cc1[nH]c2ccccc2c1CCNCc1ccc(/C=C/C(=O)NO)cc1` [Panobinostat], the cell viability was 0.22. `CN(C)Cc1ccc(S(=O)(=O)n2ccc(/C=C/C(=O)NO)c2)cc1` [Resminostat hydrochloride] gave a cell viability of 1.15. Work on `Cc1[nH]c2ccccc2c1CCNC(=O)c1cccs1` yielded a cell viability of 0.919. Work on `Cc1ccc(S(=O)(=O)Nc2cc(C(F)(F)F)ccc2C(=O)Nc2nc(-c3ccccc3)cs2)cc1` yielded a cell viability of 0.852. `CCC(=O)O[C@]1(C(=O)CO)CC[C@H]2[C@@H]3CCC4=CC(=O)CC[C@]4(C)[C@H]3CC[C@@]21C` [17 alpha-propionate] was tested, and the cell viability was 0.936. In the case of `NC[C@H]1OB(O)c2c(OCCCO)cccc21` [Epetraborole hydrochloride], the cell viability is reported as 1.11. Work on `Cc1cc(O)c(-c2ccc(C(C)CN)cc2)c2c1[nH]c(=O)c1sccc12` (configuration not stated) yielded a cell viability of 0.15. With `O=C1C[C@@H](c2ccccc2)Oc2cc(O)cc(O)c21` [Pinocembrin] the cell viability was 0.964. Compound `C[C@H](CCOc1cccc(CC(=O)O)c1)N(Cc1cccc(C(F)(F)F)c1Cl)CC(c1ccccc1)c1ccccc1` has a cell viability of 0.781. For `C=C1CC[C@H]2C(=C)CC[C@H]3C(=C)C(=O)O[C@@H]3[C@@H]12` [Dehydrocostus Lactone], the cell viability was 0.984. In the case of `CC(C)=CCC[C@](C)(O)[C@H]1CC[C@]2(C)[C@@H]1[C@H](O)C[C@@H]1[C@@]3(C)CC[C@H](O)C(C)(C)[C@@H]3CC[C@]12C` [(20S)-Protopanaxadiol], the cell viability is reported as 0.908. In the case of `Cc1c(-c2ccc(N3CCc4cccc(C(=O)Nc5nc6ccccc6s5)c4C3)nc2C(=O)O)cnn1CC12CC3CC(CC(C3)C1)C2`, the cell viability is reported as 0.806. For `CCn1cc(C(=O)O)c(=O)c2c(N)c(F)c(NC3CCCCC3)cc21`, the cell viability was 1.1. `O=C(NCc1ccc(S(=O)(=O)c2cc(F)cc(F)c2)cc1)c1ccc2nccn2c1` gave a cell viability of 0.34. Work on `Cc1ccc(S(=O)(=O)Cc2nc(-c3ccc(C(=O)NCc4cccnc4)cc3)oc2C)cc1` yielded a cell viability of 0.955. `CC1(C)CC[C@]2(C(=O)O)CCC3=C([C@@H](CCl)C[C@@H]4[C@@]5(C)C[C@H](O)[C@H](O)[C@@](C)(C(=O)O)[C@@H]5CC[C@@]34C)[C@@H]2C1` [Senegenin] showed a cell viability of 0.889. In the case of `COCc1c(-c2ccc(NC(=O)Nc3cc(C(F)(F)F)ccc3F)c(F)c2)c2c(N)ncnn2c1CN1CCOCC1`, the cell viability is reported as 0.632. Work on `C[C@@H]1CC[C@@]2(NC1)O[C@H]1C[C@H]3[C@@H]4CC=C5C[C@@H](O[C@@H]6O[C@H](CO)[C@@H](O[C@@H]7O[C@@H](C)[C@H](O)[C@@H](O)[C@H]7O)[C@H](O)[C@H]6O[C@@H]6O[C@@H](C)[C@H](O)[C@@H](O)[C@H]6O)CC[C@]5(C)[C@H]4CC[C@]3(C)[C@H]1[C@@H]2C` [Solamargine] yielded a cell viability of 1.06. With `COc1ccc(-c2ccc3c(N4CCOC[C@@H]4C)nc(N4CCOC[C@@H]4C)nc3n2)cc1CO` the cell viability was 0.377. In the case of `COc1ccc(-c2ccc3c(N4CCOCC4)nc(N4C[C@@H](C)O[C@@H](C)C4)nc3n2)cc1CO`, the cell viability is reported as 0.765. With `CNC(=O)c1cccc(-c2ccc3c(N4CCOC[C@@H]4C)nc(N4CCOC[C@@H]4C)nc3n2)c1` [Vistusertib] the cell viability was 0.594. With `COc1ccc([C@@H]2OC[C@H]3[C@@H]2CO[C@@H]3c2ccc3c(c2)OCO3)cc1OC` [Fargesin] the cell viability was 1.11. `O=C1c2c(O)ccc(O)c2C(=O)c2c(NCCNCCO)ccc(NCCNCCO)c21` [Mitoxantrone] was tested, and the cell viability was 0.386. Compound `O=C1c2cccc(O)c2C(=O)c2c(O)cccc21` [Antrapurol] has a cell viability of 0.878. For `NCCNc1ccc(NCCN)c2c1C(=O)c1ccncc1C2=O` [Pixantrone dimaleate], the cell viability was 0.661. In the case of `CC(C)=CCc1c(O)ccc(C(=O)/C=C/c2ccc(O)cc2)c1O` [Isobacachalcone], the cell viability is reported as 1.01. `Cc1ccc([N+](=O)[O-])cc1S(=O)(=O)N(C)/N=C/c1cnc2ccc(Br)cn12` gave a cell viability of 0.172. In the case of `Cc1ccc([N+](=O)[O-])cc1S(=O)(=O)N(C)/N=C/c1cnc2ccc(Br)cn12` [PIK-75  hydrochloride], the cell viability is reported as 0.201. Work on `CC(C)n1cnc2c(NCc3ccccc3)nc(NCCCO)nc21` [Bohemine] yielded a cell viability of 0.951. Work on `C=CCSC[C@H](N)C(=O)O` [S-allyl-L-cysteine] yielded a cell viability of 1.06. `CC(C)=CC[C@H](O)C1=CC(=O)c2c(O)ccc(O)c2C1=O` [Alkannin] gave a cell viability of 0.957. For `CC1=C(C(=O)Nc2ccc3[nH]ncc3c2)C(c2ccc(F)c(C(=O)NCc3ccccn3)c2)NC(=O)N1` (configuration not stated), the cell viability was 1. `Cn1c(=O)n(-c2ccc(C(C)(C)C#N)cc2)c2c3cc(-c4cnc5ccccc5c4)ccc3ncc21` [Dactolisib] showed a cell viability of 0.435. `CO[C@@H](C)Cn1c(=O)n(C)c2cnc3ccc(-c4cncc(C(C)(C)O)c4)cc3c21` was tested, and the cell viability was 0.513. With `CC(C)(C#N)c1ccc(N2C(=O)OCc3cnc4ccc(-c5cnc6ccccc6c5)cc4c32)cc1` the cell viability was 0.925. Work on `O[C@@H]1[C@@H](O)[C@@H](OC/C=C/c2ccccc2)O[C@H](CO[C@@H]2OC[C@H](O)[C@H](O)[C@H]2O)[C@H]1O` [Rosavin] yielded a cell viability of 0.944. For `C[C@@H]1CC(=O)Nc2cccc(-c3ccc4c(c3)c(-c3cnn(C)c3)nn4C)c2N1`, the cell viability was 1.01. In the case of `O=C(Nc1nc(-c2ccc(O)c(O)c2)c(-c2ccccc2)s1)c1ccc(O)c(O)c1`, the cell viability is reported as 1.03. In the case of `COc1ncc(-c2ccc3nccc(-c4ccnnc4)c3c2)cc1NS(=O)(=O)c1ccc(F)cc1F` [Omipalisib], the cell viability is reported as 0.261. `CCCS(=O)(=O)Nc1ccc(F)c(C(=O)c2c[nH]c3ncc(-c4ccc(Cl)cc4)cc23)c1F` [Vemurafenib] was tested, and the cell viability was 1.12. `CS(=O)(=O)Nc1cc(-c2ccc3ncnc(Nc4ccc(F)c(Cl)c4)c3c2)cnc1Cl` was tested, and the cell viability was 0.997. `Nc1ccccc1C(=O)C[C@H](N)C(=O)O` [L-Kynurenine] gave a cell viability of 0.987. Work on `N#CCC(C1CCCC1)n1cc(-c2ncnc3[nH]ccc23)cn1` (configuration not stated) yielded a cell viability of 1.16. `CN1CCN(c2cc(-c3ccccc3)nc(N)n2)CC1` showed a cell viability of 1.09. `CN1CC(=O)N2[C@H](c3ccc4c(c3)OCO4)c3[nH]c4ccccc4c3C[C@@H]2C1=O` [Tadalafil] showed a cell viability of 0.916. Compound `COC(=O)[C@@H]1[C@H]2C[C@H]3c4[nH]c5ccccc5c4CCN3C[C@@H]2CC[C@@H]1O` [Yohimbine hydrochloride] has a cell viability of 1.22. In the case of `COC(=O)c1ccc([C@H]2c3[nH]c4ccccc4c3C[C@H](C(=O)OC)N2C(=O)CCl)cc1`, the cell viability is reported as 0.0417. `CCCNC(=O)c1cn2ncnc(Nc3cc(C(=O)NC4CC4)ccc3C)c2c1C` was tested, and the cell viability was 1.03. `COc1ccc(-c2ccccc2)cc1NS(=O)(=O)c1cc(Cl)cc(Cl)c1O` was tested, and the cell viability was 0.883.
